This is an account of results in the supplement of paper PMC6555819.

Assay in all cases: PBM binding z-score (relative to random genomic background probes); higher = stronger binding; sequences stand for … in GC…GCGATTGACAGCGTAGAATGAAGG
The test system of assay [1] is FXR:RXRa (NR concentration 270 nM, RXRa partner concentration 90 nM). In outline:
(§1)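 Custom Agilent 4×180K protein-binding microarrays carried double-stranded probes. Their 34-nt variable regions held direct-repeat seeds, single-nucleotide variants, half-site ablations and random human genomic background sequences. Arrays were incubated 1 h with ligand-free nuclear receptor dimers in PBS pH 7.4, 2% milk, 0.02% Triton X-100, 1 mM DTT, 0.2 mg/mL BSA and 0.4 mg/ml salmon testes DNA. Antibodies against each partner (one per run) detected binding, and scanned fluorescence was regression-normalized. Binding z-scores use random background probes as reference.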

The test system of assay [2] is LXRa:RXRa (NR concentration 270 nM, RXRa partner concentration 90 nM). In outline: as §1
The subject of assay [3] is LXRa homodimer (NR concentration 270 nM). The method in brief: as §1
Assay [4] has as its system LXRb:RXRa (NR concentration 270 nM, RXRa partner concentration 90 nM). The method in brief:
as §1

The test system of assay [5] is LXRb homodimer (NR concentration 270 nM). In outline:
as §1

Assay [6] concerns PPARa:RXRa (NR concentration 270 nM, RXRa partner concentration 90 nM). In outline: as §1
In assay [7] the test system is PPARg:RXRa (NR concentration 180 nM, RXRa partner concentration 90 nM). The method in brief: as §1
The test system of assay [8] is PPARg:RXRa 270nM:90nM, anti-RXR (NR concentration 270 nM, RXRa partner concentration 90 nM). In outline:
as §1

The subject of assay [9] is PPARg:RXRa 30nM:10nM, anti-RXR (NR concentration 30 nM, RXRa partner concentration 10 nM). In outline:
as §1

Assay [10] has as its system PPARg:RXRa 90nM:30nM, anti-RXR (NR concentration 90 nM, RXRa partner concentration 30 nM). The method in brief:
as §1

For assay [11], the system named is PPARg:RXRa DBDmut IVT, anti-RXR (DBD mutation: RXRa K156A/R161A, NR concentration 270 nM, RXRa partner concentration 90 nM). In outline:
as §1

Assay [12] concerns PPARg:RXRa IVT, anti-PPARg (NR concentration 270 nM, RXRa partner concentration 90 nM). In outline: as §1
Assay [13] concerns PPARg DBDmut:RXRa IVT, anti-PPARg (DBD mutation: PPARg1 K132A/R137A, NR concentration 270 nM, RXRa partner concentration 90 nM). The method in brief: as §1
Assay [14] concerns PPARg DBDmut IVT, anti-PPARg (DBD mutation: PPARg1 K132A/R137A, NR concentration 270 nM). The method in brief: as §1
The subject of assay [15] is PPARg homodimer (NR concentration 180 nM). The method in brief: as §1
Assay [16] concerns PXR:RXRa (NR concentration 270 nM, RXRa partner concentration 90 nM). The method in brief:
as §1

Assay [17] concerns PXR homodimer (NR concentration 270 nM). The method in brief: as §1
The subject of assay [18] is RARa:RXR (NR concentration 270 nM, RXRa partner concentration 90 nM). In outline:
as §1

The subject of assay [19] is RARa homodimer (NR concentration 270 nM). In outline:
as §1

Assay [20] has as its system RARb:RXRa (NR concentration 270 nM, RXRa partner concentration 90 nM). The method in brief: as §1

Consider CCTACTGGGCCAACGGTCATTGATTCCAATGCTC, for which the PBM binding z-score in [1] was 0.0438; in [2], -0.079; in assay [3], 0.674; in [4] it was -0.198; in [5], -0.607; in [6], 2.53. For the same sequence, the PBM binding z-score was 5.23 in [7]; 6.24 in assay [8]; 4.4 in assay [9]; 5.61 in [10]; 3.68 in assay [11]; 4.73 in assay [12]. Also, the PBM binding z-score in [13] was -0.311; in [14] it was -0.326; in assay [15] it was 0.249; in assay [16] it was -0.304; in assay [17], 0.00743; in assay [18], -0.143. Besides, the PBM binding z-score was -0.558 in [19] and 1.37 in assay [20].

Take ATCTCTAGATAAAGTTCAGTGAAAGATCGATAGA: the PBM binding z-score in assay [1] was 0.465; in assay [2] it was 1.1; in assay [3] it was 1.05; in assay [4], 0.684; in assay [5] it was 0.314; in assay [6] it was 1.48. In addition, the PBM binding z-score is 2.39 in assay [7]; 3.45 in assay [8]; 1.46 in assay [9]; 3.1 in [10]; -0.492 in [11]; 0.294 in assay [12]. Further, the PBM binding z-score stood at 0.931 in assay [13]; 0.898 in assay [14]; 0.994 in assay [15]; 1.36 in assay [16]; 1.39 in [17]; 0.786 in assay [18]. Also, the PBM binding z-score amounted to 1.06 in assay [19] and 2.17 in [20].

Turning to CCTTACGGGTCAAGGTTAGAGCACGGGTGGTACG, the PBM binding z-score in assay [1] is 5.52; in assay [2] it was 3.41; in [3] it was -0.175; in [4], 2.64; in [5], -0.214; in assay [6] it was 4.92. In addition, the PBM binding z-score in [7] was determined as 4.33; in assay [8], 4.83; in assay [9], 1.86; in assay [10], 3.37; in [11], 1.69; in [12], 3.34. The PBM binding z-score in assay [13] was 0.826; in assay [14] it was 0.266; in assay [15], 2.42; in [16], 3.08; in assay [17], -0.133; in [18], 3.92. The PBM binding z-score in assay [19] is 0.744; in assay [20], 4.13.

In the case of TCTTGTAGATCAAGCAGGTTAAGTAAGCCTGAGT, the PBM binding z-score was 0.318 in assay [1]; 0.3 in assay [2]; -0.426 in assay [3]; 0.29 in [4]; -0.426 in [5]; 0.576 in [6]. In addition, the PBM binding z-score in [7] is -0.618; in [8], 1.2; in assay [9], 2.3; in [10] it was 1.78; in [11], 1.68; in assay [12], 0.377. The PBM binding z-score in assay [13] was 0.298; in [14] it was -0.27; in assay [15] it was 0.192; in [16], 0.295; in assay [17], 0.247; in assay [18] it was 0.198. The PBM binding z-score was -0.203 in [19] and 0.138 in assay [20].

Turning to TCATATAGGTATAAGGTGAAAGTCGGTGTGGTAA, the PBM binding z-score in assay [1] worked out at 1.55; in assay [2] it was 1.21; in assay [3], 0.319; in [4] it was 1.37; in [5], 0.352; in [6] it was 3.14. Moreover, the PBM binding z-score was 3.92 in [7]; 5.38 in [8]; 5.06 in assay [9]; 5.68 in assay [10]; 2.8 in assay [11]; 2.27 in assay [12]. Moreover, the PBM binding z-score in assay [13] turned out to be 1.02; in [14] it was 0.854; in assay [15] it was 1.32; in assay [16] it was 0.935; in [17], 0.866; in assay [18], 1.62. Moreover, the PBM binding z-score was determined as 1.54 in [19] and 1.23 in assay [20].

Regarding TCAGACAGGCGAAGGTAACTCAGGTACGCAGTCG, the PBM binding z-score is 0.672 in assay [1]; 1.16 in assay [2]; -0.549 in [3]; 0.255 in assay [4]; -0.893 in [5]; 0.184 in assay [6]. The PBM binding z-score in assay [7] is 0.517; in assay [8], 1.53; in assay [9] it was 3.02; in assay [10] it was 2.41; in assay [11], 1.62; in assay [12], -0.431. The PBM binding z-score was -0.529 in [13]; -0.776 in assay [14]; -0.126 in assay [15]; 0.167 in assay [16]; -0.281 in assay [17]; 0.0245 in assay [18]. Further, the PBM binding z-score is -0.553 in assay [19] and 0.0079 in assay [20].
